# According to the supplement of paper PMC9844399:
# Structures can show the parent of a compound that is named as a salt. A number with no mark means an inactive call.
# System: HeLa
# Assay: MALAT1 nuclear FISH intensity, robust Z-score vs DMSO; higher = more nuclear MALAT1 lncRNA, active = -3 or less
# Details: 10 µM; 6 h
# 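Also: High-content confocal imaging of branched-DNA amplified FISH in 384-well plates, Hoechst-defined nuclei, score is well value minus plate DMSO median over DMSO robust SD, four wells per compound.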
row,SMILES,MALAT1 nuclear FISH intensity
1,CO/N=C(\C(=O)N[C@@H]1C(=O)N2C(C(=O)OC(C)OC(C)=O)=C(COC(N)=O)CS[C@H]12)c1ccco1 (stereo partly specified) [Cefuroxime Axetil],0.223
2,C#C[C@]1(O)CC[C@H]2[C@@H]3CCC4=CCCC[C@@H]4[C@H]3C(=C)C[C@@]21CC [Desogestrel],-0.0225
3,C[C@@H](NCCCc1cccc(C(F)(F)F)c1)c1cccc2ccccc12,-0.761
4,CO[C@H]1C[C@@H]2CC[C@@H](C)[C@@](O)(O2)C(=O)C(=O)N2CCCC[C@H]2C(=O)O[C@H]([C@H](C)C[C@@H]2CC[C@@H](O)[C@H](OC)C2)CC(=O)[C@H](C)/C=C(\C)[C@@H](O)[C@@H](OC)C(=O)[C@H](C)C[C@H](C)/C=C/C=C/C=C/1C [Sirolimus (Rapamycin)],3.21
5,CC(C)/N=c1\cc2n(-c3ccc(Cl)cc3)c3ccccc3nc-2cc1Nc1ccc(Cl)cc1 [Clofazimine],-0.504
6,C[C@H]1COC2=C1C(=O)C(=O)c1c2ccc2c1CCCC2(C)C [Cryptotanshinone],-0.131
7,Nc1cc(-c2ccncc2)c[nH]c1=O [Amrinone],-0.625
8,CCN(CC)CCCC(C)Nc1ccnc2cc(Cl)ccc12 (stereo unspecified) [Chloroquine],0.282
9,CC(C)c1nc(N(C)S(C)(=O)=O)nc(-c2ccc(F)cc2)c1/C=C/[C@@H](O)C[C@@H](O)CC(=O)O [Rosuvastatin Calcium],-1.42
10,CCCNCC(O)COc1ccccc1C(=O)CCc1ccccc1 (stereo unspecified),1.18
11,CC(C)(C)NC[C@H](O)COc1cccc2c1CCCC2=O,-0.402
12,C=CC[C@@H]1/C=C(\C)C[C@H](C)C[C@H](OC)[C@H]2O[C@@](O)(C(=O)C(=O)N3CCCC[C@H]3C(=O)O[C@H](/C(C)=C/[C@@H]3CC[C@@H](O)[C@H](OC)C3)[C@H](C)[C@@H](O)CC1=O)[C@H](C)C[C@@H]2OC [Tacrolimus (Fk506)],-1.22
13,O=C(O)c1cccnc1Nc1cccc(C(F)(F)F)c1 [Niflumic acid],-0.0939
14,CC(=O)O[C@H]1C[C@@]2(C)[C@@H](C[C@@H](O)[C@H]3[C@@]4(C)CC[C@@H](O)[C@@H](C)[C@@H]4CC[C@@]32C)/C1=C(\CCC=C(C)C)C(=O)O [Fucidin],-0.351
15,CC(N)=NCc1cccc(CN)c1,0.0701
16,OC[C@H]1NC[C@H](O)[C@@H](O)[C@@H]1O [1-Deoxynojirimycin],-0.641
17,CC1=C(/C=C/C(C)=C/C=C/C(C)=C\C(=O)O)C(C)(C)CCC1 [Isotretinoin (13-Cis-Retinoic Acid)],-0.557
18,CCCN[C@H]1CCc2nc(N)sc2C1 [Pramipexole Dihydrochloride Monohydrate],-0.69
19,CC[C@H](C)C(=O)O[C@H]1C[C@@H](C)C=C2C=C[C@H](C)[C@H](CC[C@@H](O)C[C@@H](O)CC(=O)O)[C@H]21 [Lovastatin Sodium Salt],-0.314
20,CC1(C)NC(=O)N(c2ccc([N+](=O)[O-])c(C(F)(F)F)c2)C1=O [Nilutamide],-0.809
21,CC[C@H]1OC(=O)[C@H](C)[C@@H](O[C@H]2C[C@@](C)(OC)[C@@H](O)[C@H](C)O2)[C@H](C)[C@@H](O[C@@H]2O[C@H](C)C[C@H](N(C)C)[C@H]2O)[C@](C)(O)C[C@@H](C)C(=O)[C@H](C)[C@@H](O)[C@]1(C)O [Erythromycin],0.88
22,O=[N+]([O-])c1cccc2c(Br)[nH]nc12 [Bromo-7-nitroindazole],-0.538
23,Clc1ccc(CCC(Cn2ccnc2)Sc2c(Cl)cccc2Cl)cc1 (stereo unspecified) [Butoconazole Nitrate],0.588
24,Cc1c(C)c2c(c(C)c1O)CCC(C)(C(=O)O)O2 (stereo unspecified),-0.367
25,C1CCC(C(CC2CCCCN2)C2CCCCC2)CC1 (racemic) [rac Perhexiline Maleate],0.286
26,CO[C@H]1C[C@@H]2CC[C@@H](C)[C@@](O)(O2)C(=O)C(=O)N2CCCC[C@H]2C(=O)O[C@H]([C@H](C)C[C@@H]2CC[C@@H](O)[C@H](OC)C2)CC(=O)[C@H](C)/C=C(\C)[C@@H](O)[C@@H](OC)C(=O)[C@H](C)C[C@H](C)/C=C/C=C/C=C/1C [Rapamycin],1.16
